Hit rate of the full screen: of about 16,000 compounds, about 5,100 (32%) were called active. Roughly 25% stayed inconclusive and do not appear here. This is one part of the list. A number with no mark means an inactive call. Calls come from the whole dose curve; as a rule, active = well fitted curve in the direction sought with a large enough effect; inconclusive = small, poorly fitted or top-dose-only effect, or effect the other way; inactive = no such curve, though single readings can be large or run the other way.
% is set by controls: 0 for no effect and ±100 for the full control effect.

Sequence of Cytochrome P450 3A4 (Homo sapiens) (P08684 whole entry, looked up): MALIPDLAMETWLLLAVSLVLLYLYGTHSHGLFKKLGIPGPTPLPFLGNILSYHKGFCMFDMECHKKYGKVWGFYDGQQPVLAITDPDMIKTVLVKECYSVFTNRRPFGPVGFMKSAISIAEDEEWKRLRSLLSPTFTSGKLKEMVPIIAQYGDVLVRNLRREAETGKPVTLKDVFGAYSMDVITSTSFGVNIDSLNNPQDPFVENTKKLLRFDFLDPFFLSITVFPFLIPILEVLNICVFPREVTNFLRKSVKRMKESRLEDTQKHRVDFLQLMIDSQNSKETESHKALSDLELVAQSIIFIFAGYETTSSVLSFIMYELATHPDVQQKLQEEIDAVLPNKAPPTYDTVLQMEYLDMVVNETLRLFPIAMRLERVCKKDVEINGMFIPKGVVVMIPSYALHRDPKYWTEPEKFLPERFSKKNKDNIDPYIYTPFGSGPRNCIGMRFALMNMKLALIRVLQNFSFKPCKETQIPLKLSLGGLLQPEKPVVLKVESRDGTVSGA

This assay concerns the target Cytochrome P450 3A4 (Homo sapiens) (UniProt P08684). In words: Cytochrome panel assay with activity outcomes. Conditions: recombinant CYP, pro-luciferin dealkylation, luminescence, p450-cyp3a4; series mostly up to 57.1 µM.
Broadly, the AC50 is the concentration at which the activity in the assay is half-maximal. Consider `COc1cc2c(c(O)c1OC)C(=O)C(OC)CCC2` (stereo not given), for which the AC50 result is “inactive”.

With `CCCCCCC(C)n1cc(C(C)=O)c(=O)[nH]c1=O` (stereo not given), the activity, negative = inhibition was 12.8% [at 2.29 µM].

Regarding `CC(C)NC(=O)N1CCN(c2ccncc2S(=O)(=O)N2CCOCC2)CC1`, the activity, negative = inhibition is -21.8% [at 2.29 µM].

As for `O=[N+]([O-])/C=C\c1cc2ccccc2[nH]1`, the activity, negative = inhibition is -22.3% [at 11.4 µM].

For `CCOc1ccc(C(=O)O)cc1OC`, the AC50 entry is “inactive”.

With `Cc1nnc(SCC(=O)N2CC(=O)Nc3ccccc32)n1Cc1ccccc1`, the AC50 is 7.94 µM (active).

As to `COc1ccc(CNc2ncncc2-c2ccccc2OC)c(OC)c1`, the half-maximal activity concentration (AC50) is 0.316 µM (active).

For the compound `O=C(COc1ccccc1C(=O)N/N=C\c1ccc(O)c(O)c1)N/N=C/c1ccc(O)c(O)c1`, the activity, negative = inhibition is 12.4% [at 2.29 µM].

As to `Cc1cnc(CNc2ncncc2-c2cccc(C#N)c2)cn1`, the AC50 was 2 µM (active).

As for `CN(C)c1ccc(N=Cc2nc(-c3ccccc3)oc2O)cc1`, the AC50 was 14.1 µM (active).

`C=C1C=C(Br)C2(OCCCO2)[C@H]2OC12` (stereo not given in full): the activity, negative = inhibition was -14.7% [at 11.4 µM].

As to `CCOC(=O)NNC1CC(=O)N(c2ccc(OC)cc2)C1=O` (stereo not given), the AC50 entry is “inactive”.

`Cn1cc(C2=C(c3ccc(Cl)cc3Cl)C(=O)NC2=O)c2ccccc21`: the concentration at half-maximal activity (AC50) is 2.51 µM (active).

With `Cc1ccc(CCN2CC(C(=O)NC3CCCC3)CC2=O)cc1` (stereo not given), the AC50 is 15.8 µM (active).

`Cc1ccccc1-c1ccc2ncnc(N(C)C)c2c1`: the AC50 is 3.16 µM (active).

Regarding `O=c1[nH][nH]cc1C=Nc1ccccc1O`, the activity, negative = inhibition was -5.56% [at 11.4 µM].

With `Cc1cccn2c(=O)c3cc(C(=O)N4COCC4(C)C)n(C)c3nc12`, the AC50 result is “inactive”.

Regarding `CCOc1ccc(CCNC(=O)C2CC(=O)N(C3CCCC3)C2)cc1OCC` (stereo not given), the half-maximal activity concentration (AC50) is 14.1 µM (active).

Turning to `COc1ccc(C(=O)COC(=O)c2ccc(NC(=O)c3ccccc3)cc2)cc1`, the AC50 result is “inactive”.

For `COc1ncc2nc(-c3cccs3)c(=O)n(CCc3ccccc3)c2n1`, the AC50 is 10 µM (active).

As for `N#Cc1c(NC(=O)C2CC(c3ccccc3Cl)=NO2)sc2c1CCC2` (stereo not given), the half-maximal activity concentration (AC50) was 5.01 µM (active).

Regarding `Cc1cc(NC(=O)c2ccccc2Cl)no1`, the AC50 entry is “inactive”.

On to `CCCCCCN(CCCCCC)C(=O)Cc1c(-c2ccc(F)cc2)[nH]c2ccccc12`, for which the AC50 was 2.51 µM (active).

`O=C(C(NS(=O)(=O)c1cccs1)c1ccccc1)N1CCN(c2ccccc2)CC1` (stereo not given): the AC50 was 3.16 µM (active).

Regarding `Cc1sc(NC(=O)C2CCCCC2)c(C#N)c1-c1ccccc1`, the AC50 is 8.91 µM (active).

For `CNc1nc(-c2ccccc2C(F)(F)F)nc2ccccc12`, the AC50 result was “inactive”.

With `COC(=O)c1ccc(/C=N\NC(=O)c2ccc(C)cc2Cl)cc1`, the AC50 was 3.55 µM (active).

With `COc1cc(C)cc2c(-c3c(O)cc(O)c4c3C[C@H](C)N[C@@H]4C)cc(-c3cc(-c4c(O)cc(O)c5c4C[C@H](C)N[C@@H]5C)c4cc(C)cc(OC)c4c3O)c(O)c12`, the activity, negative = inhibition is -3.16% [at 11.4 µM].

Consider `CCn1c2ccccc2c2cc(NC(=O)C/C(C)=N/NC(=O)c3ccccc3N)ccc21`, for which the half-maximal activity concentration (AC50) is 7.08 µM (active).

For `Cn1c(=O)c2cc(S(=O)(=O)NCCC(=O)N3CC=C(c4ccccc4)CC3)ccc2n(C)c1=O`, the AC50 was 10 µM (active).

In the case of `O=S(=O)(O)c1ccc2c(N=Nc3cccc4ccccc34)c(O)c(S(=O)(=O)O)cc2c1`, the activity, negative = inhibition was 5.97% [at 11.4 µM].

Regarding `COc1ccc2cc3cc(C(=O)NCc4ccc5c(c4)OCO5)oc3nc2c1`, the AC50 is 0.708 µM (active).

Turning to `O=[N+]([O-])c1cccnc1NCCNc1ncc(C(F)(F)F)cc1Cl`, the AC50 was 12.6 µM (active).

As for `CCN(CC)C(=O)CSc1nnc(-c2cc3ccccc3cc2O)n1CC`, the AC50 was 7.94 µM (active).

With `Cn1cccc1C(=O)C(=O)Nc1cccc(Cl)c1Cl`, the AC50 result is “inactive”.

`CN1CCC2(CC1)CCN(S(=O)(=O)c1ccccc1)CC2`: the AC50 result was “inactive”.

On to `Nc1ccccc1Oc1ncc(C(F)(F)F)cc1Cl`, for which the AC50 is 14.1 µM (active).

Consider `CCOC(=O)C1CCN(Cc2cnc(Oc3ccc(OC)cc3)s2)CC1`, for which the AC50 result is “inactive”.

As for `CCOC(=O)C1=C(COc2ccc(F)cc2Cl)NC(=O)NC1c1cc(C)ccc1C` (stereo not given), the concentration at half-maximal activity (AC50) was 6.31 µM (active).

For `CCOC(=O)c1ccc(NC(=O)CC2NCCNC2=O)cc1` (stereo not given), the AC50 result was “inactive”.

`CCC(=O)c1ccc(OCC(O)CN2CCCCC2)cc1` (stereo not given): the AC50 entry is “inactive”.

In the case of `CN(C)c1ccc(/C=C2/C(=O)N(c3ccc([N+](=O)[O-])cc3)N=C2N2CCOCC2)cc1`, the AC50 entry is “inactive”.

For the compound `COc1cccc(-c2nc(NCCc3c[nH]c4ccc(OC)cc34)c3ccccc3n2)c1`, the AC50 was 2 µM (active).

Take `OC[C@@H]1O[C@H](O)[C@@H](Cl)[C@H](O)[C@@H]1O`: the AC50 entry was “inactive”.

For `Cc1cc(Nc2ccccc2)nc(N)n1`, the AC50 entry is “inactive”.

With `CCNC(=O)C1CC(=O)OC12CCCCC2` (stereo not given), the AC50 result was “inactive”.

`CC(C)Oc1ccc(CNC(=O)CC(c2ccccc2)c2cc(Cl)ccc2O)cc1` (stereo not given): the AC50 is 10 µM (active).

On to `O=C(c1ccc2c(=O)n(Cc3ccco3)c(=S)[nH]c2c1)N1CCN(c2ccccc2)CC1`, for which the concentration at half-maximal activity (AC50) was 6.31 µM (active).

Take `NC(=O)c1cccc(N)c1`: the AC50 result is “inactive”.

In the case of `CCCCCOc1ccc(NC(=O)C(=O)NCCC2=CCCCC2)cc1`, the AC50 entry was “inactive”.

Consider `Cc1ccc(NC(=S)Nc2nc(CC(=O)Nc3ccccc3)cs2)cc1`, for which the half-maximal activity concentration (AC50) was 6.31 µM (active).

Turning to `CCCc1nnc(SCC(=O)N2CCCCC2)n1CC1CCCO1` (stereo not given), the AC50 is 15.8 µM (active).

For the compound `Cn1c(-c2ccc(F)cc2)cnc1NCc1ccc(F)cc1`, the AC50 result is “inactive”.

As to `COc1ccc(N(CC(=O)NCc2cccc(OC)c2)S(=O)(=O)c2c(C)noc2C)cc1`, the AC50 is 1.78 µM (active).

In the case of `COc1cccc([C@@H]2Oc3ccc(OC)cc3/C(=N/O[C@@H](C)CN3CCCc4nc(C)c(C)cc43)[C@@H]2O)c1`, the AC50 is 3.16 µM (active).

In the case of `Cn1c(C(N)=O)cnc1Sc1ncc(C(F)(F)F)cc1Cl`, the AC50 entry is “inactive”.

On to `CC(C)NC(=O)COC(=O)c1cc(=O)[nH]c2ccccc12`, for which the activity, negative = inhibition was 1.83% [at 2.29 µM].

As to `O=C(NCC1COc2ccccc2O1)C1C2C=CC3(CN(Cc4cccs4)C(=O)C13)O2` (stereo not given), the activity, negative = inhibition was -13.1% [at 2.29 µM].

For `COc1ccc(NC(=O)C(F)(F)F)cc1OC`, the AC50 entry is “inactive”.

Consider `COCc1c(C(N)=O)nnn1-c1nonc1N`, for which the AC50 result was “inactive”.
